# Read-outs that look alike come from different tables or passages of the source.
# How the values were obtained:
# Conditions in all cases: n = 1
# NDR1 = test system: T1, NDR1
# T1 construct: gene STK38
# NDR2 = test system: NDR2
# NEK10 = test system: NEK10
# NEK11 = test system: NEK11
# NEK1 = test system: NEK1
# NEK2 = test system: NEK2
# NEK3 = test system: NEK3
# NEK4 = test system: NEK4
# NEK5 = test system: NEK5
# NEK6 = test system: NEK6
# NEK7 = test system: NEK7
# NEK9 = test system: NEK9
# NIK = test system: T2, NIK
# T2 construct: gene MAP3K14
# NIM1 = test system: T3, NIM1
# T3 construct: gene MGC42105
# NLK = test system: NLK
# OSR1 = test system: T4, OSR1
# T4 construct: gene OXSR1
# PAK1 = test system: PAK1
# PAK2 = test system: PAK2
# PAK3 = test system: PAK3
# PAK4 = test system: PAK4
# [1] = concentration: 1 μM, replicates: in singlicate
# 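Note: KINOMEscan kinase panel screen.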
smiles,measurement,setting,value
CN(C)CCN(C)C(=O)c1cc(-c2ccncc2)c(-c2ccc(Cl)c(O)c2)o1.Cl.Cl [SB-710397],%Inh,NDR1; [1],1%
same,%Inh,NDR2; [1],36%
same,%Inh,NEK10; [1],33%
same,%Inh,NEK11; [1],29%
same,%Inh,NEK1; [1],0%
same,%Inh,NEK2; [1],0%
same,%Inh,NEK3; [1],26%
same,%Inh,NEK4; [1],20%
same,%Inh,NEK5; [1],8%
same,%Inh,NEK6; [1],0%
same,%Inh,NEK7; [1],0%
same,%Inh,NEK9; [1],0%
same,%Inh,NIK; [1],16%
same,%Inh,NIM1; [1],35%
same,%Inh,NLK; [1],76%
same,%Inh,OSR1; [1],4%
same,%Inh,PAK1; [1],6%
same,%Inh,PAK2; [1],0%
same,%Inh,PAK3; [1],16%
same,%Inh,PAK4; [1],0%
Cl.c1ccc(-c2n[nH]cc2-c2ccnc(-c3ccc(CN4CCOCC4)cc3)c2)nc1 [GW776245],%Inh,NDR1; [1],14%
same,%Inh,NDR2; [1],31%
same,%Inh,NEK10; [1],0%
same,%Inh,NEK11; [1],0%
same,%Inh,NEK1; [1],0%
same,%Inh,NEK2; [1],21%
same,%Inh,NEK3; [1],14%
same,%Inh,NEK4; [1],0%
same,%Inh,NEK5; [1],6%
same,%Inh,NEK6; [1],22%
same,%Inh,NEK7; [1],0%
same,%Inh,NEK9; [1],0%
same,%Inh,NIK; [1],0%
same,%Inh,NIM1; [1],0%
same,%Inh,NLK; [1],0%
same,%Inh,OSR1; [1],0%
same,%Inh,PAK1; [1],6%
same,%Inh,PAK2; [1],14%
same,%Inh,PAK3; [1],10%
same,%Inh,PAK4; [1],16%
Cc1c(Cn2ccn3c(=O)cc(N4CCOCC4)nc23)cccc1C(F)(F)F [GSK2289044],%Inh,NDR1; [1],31%
same,%Inh,NDR2; [1],0%
same,%Inh,NEK10; [1],0%
same,%Inh,NEK11; [1],0%
same,%Inh,NEK1; [1],0%
same,%Inh,NEK2; [1],8%
same,%Inh,NEK3; [1],0%
same,%Inh,NEK4; [1],0%
same,%Inh,NEK5; [1],2%
same,%Inh,NEK6; [1],0%
same,%Inh,NEK7; [1],4%
same,%Inh,NEK9; [1],20%
same,%Inh,NIK; [1],0%
same,%Inh,NIM1; [1],7%
same,%Inh,NLK; [1],27%
same,%Inh,OSR1; [1],8%
same,%Inh,PAK1; [1],16%
same,%Inh,PAK2; [1],8%
same,%Inh,PAK3; [1],13%
same,%Inh,PAK4; [1],0%
Cc1cc(-c2ccc3c(c2)CC[C@@H](N[C@@H](C)c2ccccc2)C3)cnc1N.Cl [GW412617],%Inh,NDR1; [1],0%
same,%Inh,NDR2; [1],0%
same,%Inh,NEK10; [1],63%
same,%Inh,NEK11; [1],20%
same,%Inh,NEK1; [1],0%
same,%Inh,NEK2; [1],3%
same,%Inh,NEK3; [1],0%
same,%Inh,NEK4; [1],16%
same,%Inh,NEK5; [1],0%
same,%Inh,NEK6; [1],14%
same,%Inh,NEK7; [1],9%
same,%Inh,NEK9; [1],0%
same,%Inh,NIK; [1],77%
same,%Inh,NIM1; [1],22%
same,%Inh,NLK; [1],0%
same,%Inh,OSR1; [1],8%
same,%Inh,PAK1; [1],0%
same,%Inh,PAK2; [1],16%
same,%Inh,PAK3; [1],0%
same,%Inh,PAK4; [1],36%
Clc1cc(Cl)cc(Nc2ccnc(Nc3cc(Cl)cc(Cl)c3)n2)c1 [GSK175726],%Inh,NDR1; [1],21%
same,%Inh,NDR2; [1],11%
same,%Inh,NEK10; [1],4%
same,%Inh,NEK11; [1],8%
same,%Inh,NEK1; [1],1%
same,%Inh,NEK2; [1],4%
same,%Inh,NEK3; [1],16%
same,%Inh,NEK4; [1],0%
same,%Inh,NEK5; [1],23%
same,%Inh,NEK6; [1],0%
same,%Inh,NEK7; [1],0%
same,%Inh,NEK9; [1],7%
same,%Inh,NIK; [1],0%
same,%Inh,NIM1; [1],0%
same,%Inh,NLK; [1],17%
same,%Inh,OSR1; [1],0%
same,%Inh,PAK1; [1],12%
same,%Inh,PAK2; [1],0%
same,%Inh,PAK3; [1],0%
same,%Inh,PAK4; [1],6%
CC(C)(C)c1ccc(C(=O)Nc2cn3cc(-c4cccnc4)ccc3n2)cc1,%Inh,NDR1; [1],49%
same,%Inh,NDR2; [1],0%
same,%Inh,NEK10; [1],2%
same,%Inh,NEK11; [1],0%
same,%Inh,NEK1; [1],13%
same,%Inh,NEK2; [1],8%
same,%Inh,NEK3; [1],54%
same,%Inh,NEK4; [1],0%
same,%Inh,NEK5; [1],31%
same,%Inh,NEK6; [1],13%
same,%Inh,NEK7; [1],4%
same,%Inh,NEK9; [1],0%
same,%Inh,NIK; [1],20%
same,%Inh,NIM1; [1],22%
same,%Inh,NLK; [1],1%
same,%Inh,OSR1; [1],0%
same,%Inh,PAK1; [1],36%
same,%Inh,PAK2; [1],36%
same,%Inh,PAK3; [1],51%
same,%Inh,PAK4; [1],24%
COc1cccc(NC(=O)NC2CCN(c3ccnc(Nc4ccc(F)cc4)n3)C2)c1 (stereo not shown) [GSK1379721],%Inh,NDR1; [1],9%
same,%Inh,NDR2; [1],27%
same,%Inh,NEK10; [1],0%
same,%Inh,NEK11; [1],2%
same,%Inh,NEK1; [1],0%
same,%Inh,NEK2; [1],1%
same,%Inh,NEK3; [1],6%
same,%Inh,NEK4; [1],0%
same,%Inh,NEK5; [1],29%
same,%Inh,NEK6; [1],0%
same,%Inh,NEK7; [1],16%
same,%Inh,NEK9; [1],35%
same,%Inh,NIK; [1],2%
same,%Inh,NIM1; [1],14%
same,%Inh,NLK; [1],0%
same,%Inh,OSR1; [1],4%
same,%Inh,PAK1; [1],0%
same,%Inh,PAK2; [1],0%
same,%Inh,PAK3; [1],0%
same,%Inh,PAK4; [1],0%
COc1ccc(Nc2nccc(NCCNC(=O)Nc3ccccc3F)n2)cc1 [GSK1379901],%Inh,NDR1; [1],26%
same,%Inh,NDR2; [1],0%
same,%Inh,NEK10; [1],13%
same,%Inh,NEK11; [1],0%
same,%Inh,NEK1; [1],0%
same,%Inh,NEK2; [1],0%
same,%Inh,NEK3; [1],19%
same,%Inh,NEK4; [1],0%
same,%Inh,NEK5; [1],3%
same,%Inh,NEK6; [1],0%
same,%Inh,NEK7; [1],0%
same,%Inh,NEK9; [1],0%
same,%Inh,NIK; [1],9%
same,%Inh,NIM1; [1],9%
same,%Inh,NLK; [1],7%
same,%Inh,OSR1; [1],8%
same,%Inh,PAK1; [1],0%
same,%Inh,PAK2; [1],0%
same,%Inh,PAK3; [1],0%
same,%Inh,PAK4; [1],0%
COc1ccccc1-c1ccc2c(NC(=O)C3CC3)n[nH]c2n1 [SB-711239],%Inh,NDR1; [1],8%
same,%Inh,NDR2; [1],0%
same,%Inh,NEK10; [1],11%
same,%Inh,NEK11; [1],33%
same,%Inh,NEK1; [1],0%
same,%Inh,NEK2; [1],22%
same,%Inh,NEK3; [1],0%
same,%Inh,NEK4; [1],6%
same,%Inh,NEK5; [1],0%
same,%Inh,NEK6; [1],4%
same,%Inh,NEK7; [1],6%
same,%Inh,NEK9; [1],5%
same,%Inh,NIK; [1],0%
same,%Inh,NIM1; [1],19%
same,%Inh,NLK; [1],15%
same,%Inh,OSR1; [1],64%
same,%Inh,PAK1; [1],5%
same,%Inh,PAK2; [1],0%
same,%Inh,PAK3; [1],7%
same,%Inh,PAK4; [1],12%
Cc1ccc(NC(=O)Nc2cccc(C(F)(F)F)c2)cc1 [GSK955403],%Inh,NDR1; 1 µM,15%
same,%Inh,NDR2; 1 µM,17%
same,%Inh,NEK10; 1 µM,24%
same,%Inh,NEK11; 1 µM,0%
same,%Inh,NEK1; 1 µM,7%
same,%Inh,NEK2; 1 µM,3%
same,%Inh,NEK3; 1 µM,5%
same,%Inh,NEK4; 1 µM,0%
same,%Inh,NEK5; 1 µM,0%
same,%Inh,NEK6; 1 µM,0%
same,%Inh,NEK7; 1 µM,0%
same,%Inh,NEK9; 1 µM,0%
same,%Inh,NIK; 1 µM,8%
same,%Inh,NIM1; 1 µM,0%
same,%Inh,NLK; 1 µM,15%
same,%Inh,OSR1; 1 µM,0%
same,%Inh,PAK1; 1 µM,24%
same,%Inh,PAK2; 1 µM,5%
same,%Inh,PAK3; 1 µM,0%
same,%Inh,PAK4; 1 µM,4%
Cc1cccc(-c2nc(Nc3cccc(C(N)=O)c3)c3ccccc3n2)n1 [GW876019],%Inh,NDR1; [1],9%
same,%Inh,NDR2; [1],0%
same,%Inh,NEK10; [1],12%
same,%Inh,NEK11; [1],0%
same,%Inh,NEK1; [1],6%
same,%Inh,NEK2; [1],0%
same,%Inh,NEK3; [1],28%
same,%Inh,NEK4; [1],0%
same,%Inh,NEK5; [1],12%
same,%Inh,NEK6; [1],0%
same,%Inh,NEK7; [1],0%
same,%Inh,NEK9; [1],15%
same,%Inh,NIK; [1],0%
same,%Inh,NIM1; [1],0%
same,%Inh,NLK; [1],0%
same,%Inh,OSR1; [1],0%
same,%Inh,PAK1; [1],16%
same,%Inh,PAK2; [1],21%
same,%Inh,PAK3; [1],49%
same,%Inh,PAK4; [1],17%

# Reference: PMC5540273 (PLoS ONE, 2017)
